Records with an inconclusive call do not appear. Calls of active or inactive are those of the source. Calls come from the whole dose curve; as a rule, active = well fitted inhibition curve with a large enough effect; inconclusive = small, poorly fitted or top-dose-only effect; inactive = flat fitted curve, though single readings scatter.
How the values were obtained:
Assay in all cases: Cytotoxic Profiling of Annotated Libraries Using Quantitative High-Throughput Screening (AID 1296008); note: nearly all actives have a fitted effect of over 60% in size
Conditions in all cases: Five cell lines viability, CellTiter-Glo ATP luminescence, 48-72 h; max response: hits give low values
CRL-7250 = normal cell line; tested on: CRL-7250
In short: (§1)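 Compounds were pin-transferred onto cells and incubated 48 or 72 hr at 37 degree Celsius, 95% humidity. CellTiter-Glo was added, plates sat 10 min at room temperature, then ATP-coupled luminescence was imaged as the viability read-out.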

HEK293 = tested on: HEK293
In short: as §1

HaCat = tested on: HaCat
In short: as §1

KB-3-1 = tested on: KB-3-1
In short: as §1
% is set by controls: 0 for no effect and ±100 for the full control effect; potency is the fitted concentration of half-maximal effect.

C=C1C(OC2OCC(O)C(O)C2O)CC2C(C)(C)C(O)CCC2(C)C1CC/C(C)=C\CO (stereo not given)
inactive: max response (CRL-7250) -6.07% | max response (HEK293) -24.4% | outcome (HaCat) | max response (KB-3-1) 3.38%

CO[C@H]1/C=C\O[C@@]2(C)Oc3c(C)c(O)c4c(O)c(c5c(nc6cc(C)ccn65)c4c3C2=O)NC(=O)/C(C)=C\C=C/[C@H](C)[C@H](O)[C@@H](C)[C@@H](O)[C@@H](C)[C@H](OC(C)=O)[C@@H]1C
inactive: max response (CRL-7250) -2.8% | max response (HEK293) -17.1% | max response (HaCat) -2.81% | max response (KB-3-1) 9.37%

Cc1cc(C)nc(NS(=O)(=O)c2ccc(NC(=S)NC(=O)COc3ccc(Br)cc3Cl)cc2)n1
inactive: max response (CRL-7250) 3.21% | max response (HEK293) 2.6% | max response (HaCat) -3.13% | max response (KB-3-1) 8.68%

O=C(Nc1ccccc1)N1CCN(Cc2ccc3ccccc3n2)CC1
inactive: outcome (CRL-7250) | max response (HEK293) -11% | max response (HaCat) -4.72% | max response (KB-3-1) -4.71%

CCNC(=O)Nc1ncc(-c2cc(-c3c(C)cc(OC)cc3C)nc(-c3cnccn3)n2)s1
inactive: max response (CRL-7250) -11.4% | outcome (HEK293) | outcome (HaCat) | max response (KB-3-1) 1.64%

CC(CO)C1CCC2(C)CC3C(CO)CC(O)C3C(C)(O)C/C=C/12 (stereo not given)
inactive: max response (CRL-7250) -6.97% | max response (HEK293) -10.5% | max response (HaCat) -5.8% | outcome (KB-3-1)

COc1ccc([C@@]2(O)c3c(ccc4c3OC(C)(CCC=C(C)C)C=C4)NC(=O)[C@@H]2OC)cc1 (stereo not given in full)
inactive: max response (CRL-7250) 4.89% | max response (HEK293) -3.72% | max response (HaCat) 1.02% | max response (KB-3-1) 4.57%

COC(=O)C1=COC(OC2OC(CO)C(O)C(O)C2O)C2C1C=CC2(O)CO (stereo not given)
inactive: outcome (CRL-7250) | max response (HEK293) -11.3% | max response (HaCat) -21.5% | outcome (KB-3-1)

C=C1C(OC(C)=O)CCC2(C)CC3(OC)OC(=O)C(C)=C3CC12 (stereo not given)
inactive: max response (CRL-7250) -3.85% | max response (HEK293) -22.9% | max response (HaCat) -0.749% | max response (KB-3-1) 7.17%

CC1(C)CCCC2(C)C1CC=C1C(=O)OC(O)C12O (stereo not given)
inactive: max response (CRL-7250) -7.54% | max response (HEK293) -21.2% | max response (HaCat) 3.25% | max response (KB-3-1) 3.77%

COc1cc(C(=O)NC2CCN(C)CC2)ccc1Nc1ncc2c(n1)N(C1CCCC1)CC(F)(F)C(=O)N2C
active: Potency (CRL-7250) 2.31 µM | Potency (HEK293) 0.0146 µM | Potency (HaCat) 0.116 µM | Potency (KB-3-1) 0.0058 µM

COc1cc(N2CCC(N3CCN(C)CC3)CC2)ccc1Nc1ncc(Cl)c(-c2c[nH]c3ccccc23)n1
active: Potency (CRL-7250) 10.3 µM | Potency (HEK293) 2.91 µM | Potency (HaCat) 3.66 µM | Potency (KB-3-1) 4.61 µM

C/C(=C/CO)CC[C@@H]1[C@@](C)(O)CCC2C(C)(C)CCC[C@]21C (stereo not given in full)
inactive: max response (CRL-7250) 1.57% | max response (HEK293) 4.02% | max response (HaCat) 0.603% | max response (KB-3-1) 5.46%

COC(=O)C(C)C1CCC2(C)C(=O)C=CC(C)(O)C2C1O (stereo not given)
inactive: outcome (CRL-7250) | max response (HEK293) -6.36% | max response (HaCat) 4.7% | outcome (KB-3-1)

C/C=C/C=C/[C@@H]1O[C@](O)([C@H](CC)C(=O)NC/C=C/C=C(\C)[C@@H](OC)[C@@H](C)C2OC(/C=C/C=C/C=C(\C)C(=O)c3c(O)cc[nH]c3=O)[C@H](O)[C@@H]2O)[C@H](O)[C@H](O)C1(C)C (stereo not given in full)
inactive: max response (CRL-7250) 2.59% | max response (HEK293) 1.43% | max response (HaCat) -11.5% | max response (KB-3-1) 2.01%

CC(C)C(C(=O)N(C)C(C)C(N)=O)N(C)C(=O)C1CCCN1C(=O)/C=C/C=C/C(O)C(C)O (stereo not given)
inactive: outcome (CRL-7250) | max response (HEK293) 4.88% | max response (HaCat) -10.3% | max response (KB-3-1) 7.9%

CC1(O)CCCC2(C)C1CCC13CC(CO)C(CCC12)C3 (stereo not given)
inactive: max response (CRL-7250) -2.17% | max response (HEK293) -21.4% | max response (HaCat) 2.13% | outcome (KB-3-1)

CN1CCN(C(=O)c2ccc3cc(CCNc4ncnc5ccc(C#N)cc45)ccc3c2)CC1
active: Potency (CRL-7250) 4.61 µM | Potency (HEK293) 2.91 µM
inactive: outcome (HaCat) | max response (KB-3-1) -26.4%

CC(C)C(C#N)O[C@@H]1O[C@H](CO[C@@H]2O[C@@H](C)[C@H](O)[C@@H](O)[C@H]2O)[C@@H](O)[C@H](O)[C@H]1O (stereo not given in full)
inactive: max response (CRL-7250) -4.82% | max response (HEK293) 0.693% | max response (HaCat) -12% | max response (KB-3-1) -1.19%

COc1ccc(CCC(=O)c2c(O)cc(O)cc2O[C@@H]2O[C@H](CO)[C@@H](O)[C@H](O)[C@H]2O)cc1
inactive: max response (CRL-7250) -5.63% | max response (HEK293) -3.22% | max response (HaCat) -11.7% | max response (KB-3-1) 8.59%

COC1/C=C/C(C)(O)C(SCC(N)C(=O)O)CC(=O)OC(C)C(C)CC/C=C/1C (stereo not given)
inactive: max response (CRL-7250) 1.64% | outcome (HEK293) | outcome (HaCat) | max response (KB-3-1) 0.268%

C=C1C(OC(=O)/C(C)=C\C)[C@@]23CCC4[C@@](C)(CCC[C@@]4(C)C(=O)O)C2CC[C@H]1C3OC(C)=O (stereo not given in full)
inactive: max response (CRL-7250) -2.82% | max response (HEK293) -4.19% | max response (HaCat) 4.6% | max response (KB-3-1) 5.82%

CC1=C(C(=O)O)/C(=C/CO[C@@H]2O[C@H](COC(=O)/C=C/c3ccc(O)cc3)[C@@H](O)[C@H](O)[C@H]2O)C(O)C1 (stereo not given in full)
inactive: max response (CRL-7250) 0.839% | max response (HEK293) 1.96% | max response (HaCat) -4.87% | max response (KB-3-1) 2.44%

CC(C)(C)Nc1nc(Nc2ccc(C(N)=O)cc2)cc(N)c1C#N
inactive: max response (HaCat) -5.65%
active: Potency (CRL-7250) 13 µM | Potency (HEK293) 1.64 µM | Potency (KB-3-1) 5.8 µM

O=C(CC(c1ccccc1)c1ccccc1)N1CCN(C(c2ccccc2)c2ccccc2)CC1
active: Potency (HEK293) 20.6 µM | Potency (KB-3-1) 18.4 µM
inactive: max response (CRL-7250) -24.4% | max response (HaCat) -29%

CC[C@H](NC(=O)[C@H](CS(=O)(=O)CC1CC1)N[C@@H](c1ccc(F)cc1)C(F)(F)F)C(=O)C(=O)NC1CC1
inactive: max response (CRL-7250) 3.55% | max response (HEK293) -20.2% | max response (HaCat) -1.21% | max response (KB-3-1) 3.82%

COc1cc(-c2ncn(/C=C\C(=O)OC(C)C)n2)cc(C(F)(F)F)c1
active: Potency (CRL-7250) 4.11 µM | Potency (HEK293) 0.259 µM | Potency (HaCat) 2.06 µM | Potency (KB-3-1) 1.84 µM

COC(=O)C1(C)CCC2(C(=O)O)CCC3(C)C(=CCC4C5(C)CC(O)C(OC6OCC(O)C(O)C6O)C(C)(CO)C5CCC43C)C2C1 (stereo not given)
inactive: max response (CRL-7250) 3.48% | max response (HEK293) 0.887% | max response (HaCat) -27.2% | max response (KB-3-1) 9.85%

C=C1[C@@H]2CC[C@@H]3[C@@](CCC4C(C(=O)O)(C(=O)O)C[C@@H](O[C@@H]5O[C@H](CO)[C@@H](O)[C@H](O)[C@H]5OC(=O)CC(C)C)C[C@]43C)(C2)[C@H]1O (stereo not given in full)
inactive: max response (CRL-7250) -6.97% | max response (HEK293) -0.701% | max response (HaCat) 2.26% | outcome (KB-3-1)

C/C1=C\CCC2=C[C@@H](OC2=O)c2c(C)coc2C1
inactive: max response (CRL-7250) 1.59% | max response (HEK293) -3.99% | max response (HaCat) -3.91% | max response (KB-3-1) 2.55%

COC1C(=O)CCC2(CO2)C1(O)C1(C)OC1CC=C(C)C (stereo not given)
inactive: max response (CRL-7250) -21.3% | max response (HEK293) -34.7% | max response (HaCat) -2.7% | max response (KB-3-1) 6.79%

CC(=O)N1CCN(Cc2ccc([C@H](C)Nc3nccc(N4C(=O)OC[C@@H]4C(C)C)n3)cc2)CC1
inactive: max response (HEK293) -108% | max response (HaCat) -0.103% | max response (KB-3-1) 2.58%
active: Potency (CRL-7250) 0.92 µM

CCC(CC)C(=O)Nc1sc2c(c1C#N)CCC(C(C)(C)CC)C2 (stereo not given)
active: Potency (HEK293) 23.1 µM
inactive: outcome (CRL-7250) | max response (HaCat) 1.75% | max response (KB-3-1) -9.22%

OC/C=C/C=C/[C@H]1Cc2cc(O)cc(O)c2O1
inactive: outcome (CRL-7250) | max response (HEK293) -7.6% | max response (HaCat) -12.2% | max response (KB-3-1) 6.07%

CC(=O)C12OC(C)(C)OC1CC1C3CCC4=CC(=O)C=CC4(C)C3(F)C(O)CC12C (stereo not given)
inactive: max response (CRL-7250) -7.35% | max response (HEK293) -19.2% | max response (HaCat) -3.19% | outcome (KB-3-1)

COc1cc(OC)cc(C(=O)Nc2ccc(Cl)c(-c3nc4ccc(N(C)C)cc4[nH]3)c2)c1
active: Potency (HEK293) 10.3 µM
inactive: outcome (CRL-7250) | outcome (HaCat) | max response (KB-3-1) 2.52%

C[C@@H]1O[C@@H](O[C@H]2[C@@H]3C=CO[C@@H](O[C@@H]4O[C@H](CO)[C@@H](O)[C@H](O)[C@H]4O)[C@@H]3[C@@]3(CO)O[C@@H]23)[C@H](OC(=O)/C=C/c2ccccc2)[C@H](O)[C@H]1O
inactive: max response (CRL-7250) -0.445% | max response (HEK293) -1.51% | outcome (HaCat) | outcome (KB-3-1)

CCCCNc1ccc(-c2ccc(CN3CCOCC3)cn2)c(NC2CCC(O)CC2)c1 (stereo not given)
inactive: outcome (CRL-7250) | max response (HEK293) -7.2% | max response (HaCat) -2.49% | max response (KB-3-1) -18.8%

Cc1ccc(-c2ccc3c(ccc4sc5c(c43)NC[C@@H](C)NC5=O)n2)cn1
inactive: outcome (CRL-7250) | max response (HEK293) -21.3% | max response (HaCat) -8.25% | outcome (KB-3-1)

CC(=O)O[C@@H]1[C@@H](O)[C@H](O[C@H]2CC[C@]34C[C@]35CC[C@]3(C)[C@@H]([C@@]6(C)CC[C@@H](C(C)(C)O)O6)[C@@H](O)C[C@@]3(C)[C@@H]5C[C@H](O[C@@H]3O[C@H](CO)[C@@H](O)[C@H](O)[C@H]3O)[C@H]4C2(C)C)OC[C@H]1O
inactive: max response (CRL-7250) 1.83% | max response (HEK293) -2.54% | outcome (HaCat) | outcome (KB-3-1)

From PubChem BioAssay (NCATS)
